# Test results as given in PubChem BioAssay (EPA / NIEHS).
# Records with an inconclusive call do not appear. Active and inactive are the calls of the source. The calls were made as follows, unless noted: active = hit-call score of the fitted dose curve at least 0.9, where 1 is the maximum; inactive = score below 0.9.
# What was measured:
# [1] = tested on: SERPINA7 (gene 6906); assay: CCTE_GLTED_hTBG: CCTE's human Thyroxine-binding Globulin (TBG) Inhibition Assay, Great Lakes Toxicology and Ecology Division (GLTED) Lab (AID 2284343; active = hit-call score of the fitted dose curve at least 0.9, where 1 is the maximum;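 also: active chemicals lower fluorescence versus DMSO baseline by displacing probe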)
# How it was run: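 Measures how far test chemicals displace ANSA bound to purified human TBG. The read-out is fluorescence at 380 nm excitation and 475 nm emission, taken after 2 h of incubation.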
# [2] = CCTE_Padilla_ZF_Score.General: CCTE's 144 Hour Post-fertilization zebrafish Assay Score for General Malformation, Padilla Lab (AID 2284411)
# How it was run: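 Wild-type zebrafish embryos were plated singly at 6-8 hpf in 10% Hanks' and exposed in sealed wells at 26C until rinsed on 5 dpf. At 6 dpf two blinded assessors scored mortality, hatching and malformations by stereomicroscopy; gain-of-signal versus DMSO.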
# [3] = CCTE_Mundy_HCI_iCellGluta_NOG_NeuronCount: CCTE's Neurite Outgrowth Assay in iCellGluta cells for Neuron Count, Mundy Lab (AID 2284340; active = hit-call score of the fitted dose curve at least 0.9, where 1 is the maximum;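 also: cells fixed about 48 h after compound addition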)
# How it was run: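 Neuron count read by automated high-content imaging of Hoechst 33342 and betaIII-tubulin/Alexa Fluor-488 labelling in human iPSC glutamatergic neurons. Activity fitted relative to DMSO.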
# [4] = CCTE_Mundy_HCI_iCellGluta_NOG_NeuriteCount: CCTE's Neurite Outgrowth Assay in iCellGluta cells for Neurite Count, Mundy Lab (AID 2284342; active = hit-call score of the fitted dose curve at least 0.9, where 1 is the maximum;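 also: chemical exposure about 48 hours starting 2 hours after plating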)
# [5] = tested on: SRY-box transcription factor 17 (SOX17) Protein Expression, Deisenroth Lab, SOX17 (gene 64321); assay: CCTE_Deisenroth_DEVTOX-GLR_legacy_Sox17: (Legacy) CCTE's DevTox GLR-Endo Assay Evaluation of SRY-box transcription factor 17 (SOX17) Protein Expression, Deisenroth Lab (AID 2284341); conditions: actives raise or lower the signal
# How it was run: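 Percent SOX17-positive cells, scored by high-content imaging as mean intensity exceeding pluripotent-control median by 5x BMAD, divided by cell count. Human RUES2-GLR endoderm differentiation, 48 h, two exposures 24 h apart, 1 nM–200 uM; DMSO-referenced bidirectional fitting.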
# [6] = tested on: SRY-box transcription factor 2 (SOX2) Protein Expression, Deisenroth Lab, SOX2 (gene 6657); assay: CCTE_Deisenroth_DEVTOX-GLR_legacy_Sox2: (Legacy) CCTE's DevTox GLR-Endo Assay Evaluation of SRY-box transcription factor 2 (SOX2) Protein Expression, Deisenroth Lab (AID 2284346)
# How it was run: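 RUES2-GLR human pluripotent cells seeded 24 h, then differentiated 48 h in defined media with two chemical doses 24 h apart (10-point, 1 nM–200 uM). Fixed, nuclear-stained, imaged; % Sox2+ cells (>5x BMAD over endoderm control median), DMSO-subtracted, fitted upward.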
# [7] = tested on: SRY-box transcription factor 2 (SOX2) Protein Expression, Deisenroth Lab, SOX2 (gene 6657); assay: CCTE_Deisenroth_DEVTOX-GLR_Endo_SOX2: CCTE's DevTox GLR-Endo Assay Evaluation of SRY-box transcription factor 2 (SOX2) Protein Expression, Deisenroth Lab (AID 2284412; active = hit-call score of the fitted dose curve at least 0.9, where 1 is the maximum)
# How it was run: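 RUES2-GLR human pluripotent cells were seeded 24 h, then differentiated 48 h with two chemical exposures 24 h apart. Cells were fixed, nuclei stained and imaged by high-content microscopy. Endpoint is %SOX2+ cells over cell count, minus 0.2% DMSO control; 10-point series 1 nM–200 uM.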
# [8] = tested on: SRY-box transcription factor 17 (SOX17) Protein Expression, Deisenroth Lab, SOX17 (gene 64321); assay: CCTE_Deisenroth_DEVTOX-GLR_Endo_SOX17: CCTE's DevTox GLR-Endo Assay Evaluation of SRY-box transcription factor 17 (SOX17) Protein Expression, Deisenroth Lab (AID 2284413)
# How it was run: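 Endpoint: % change in SOX17+ fraction (SOX17+ cells / cell count) vs 0.2% DMSO solvent control. RUES2-GLR reporter cells, 48 h endoderm differentiation, two doses at 24 h intervals, high-content fluorescence imaging, 5 fields/well.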
# [9] = tested on: Brachyury (BRA) Protein Expression, TBXT (gene 6862); assay: CCTE_Deisenroth_DEVTOX-GLR_Endo_BRA: CCTE's DevTox GLR-Endo Assay Evaluation of Brachyury (BRA) Protein Expression, Deisenroth Lab (AID 2284417)
# How it was run: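 Endpoint is the fraction of BRA reporter-positive cells over total nuclei, corrected by subtracting the 0.2% DMSO value. Chemicals (1 nM - 200 uM, 10 points) were dosed twice during 48 h differentiation of RUES2-GLR cells, read by imaging.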
# [10] = CCTE_Deisenroth_DEVTOX-GLR_Endo_CellCount: Viability Assessment in CCTE's DevTox GLR-Endo Assay, Deisenroth Lab (AID 2284420)
# How it was run: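 Human pluripotent RUES2-GLR line; 24 h pre-seed; 48 h endoderm-directed differentiation; 2 doses, q24h; 10 conc., 1 nM - 200 uM; fix + nuclear dye; 5 fields/well imaged; readout = nuclei count, % change vs 0.2% DMSO; n=4.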
# [11] = tested on: SRY-box transcription factor 17 (SOX17) Protein Expression, Deisenroth Lab, SOX17 (gene 64321); assay: CCTE_Deisenroth_DEVTOX-GLR_Pluri_SOX17: CCTE's DevTox GLR-Pluri Assay Evaluation of SRY-box transcription factor 17 (SOX17) Protein Expression, Deisenroth Lab (AID 2284427; active = hit-call score of the fitted dose curve at least 0.9, where 1 is the maximum)
# How it was run: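 Human RUES2-GLR pluripotent line; 24 h seeding, 48 h defined-media differentiation, 2 doses q24h, 10 conc 1 nM - 200 uM. Fix, nuclear stain, image 5 fields/well. Endpoint = %SOX17+ minus 0.2% DMSO; n=4.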
# [12] = CCTE_Padilla_ZF_Score.Craniofacial: CCTE's 144 Hour Post-fertilization zebrafish Assay Score for Craniofacial Malformation, Padilla Lab (AID 2284405)
# How it was run: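 Wild-type zebrafish embryos (with chorions), one per well in 10% Hanks', were dosed at 6–8 hpf in sealed plates and kept at 26C. They were rinsed at 5 dpf. At 6 dpf two blinded assessors scored craniofacial malformations by brightfield stereomicroscopy.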
# [13] = CCTE_Padilla_ZF_Score.Edema: CCTE's 144 Hour Post-fertilization zebrafish Assay Score for Edema Malformation, Padilla Lab (AID 2284406)
# How it was run: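 Wild-type zebrafish embryos, one per well in Hanks' solution, dosed at 6-8 hpf, sealed and reared at 26C on a 14:10 h cycle; rinsed on 5 dpf. At 6 dpf, blinded assessors scored edema by stereomicroscopy.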
# [14] = CCTE_Padilla_ZF_Score.Spine: CCTE's 144 Hour Post-fertilization zebrafish Assay Score for Spine Malformation, Padilla Lab (AID 2284407)
# How it was run: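 Wild-type zebrafish embryos, one per well in Hanks' solution, dosed at 6–8 hpf in sealed plates at 26C, 14:10 h light:dark; rinsed at 5 dpf. Two blinded assessors scored spinal defects by stereomicroscopy at 6 dpf; fitted versus DMSO.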
# [15] = CCTE_Padilla_ZF_Score.Swim_bladder: CCTE's 144 Hour Post-fertilization zebrafish Assay Score for Swim Bladder Malformation, Padilla Lab (AID 2284408)
# How it was run: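 Wild-type zebrafish embryos, one per well in 10% Hanks', dosed at 6–8 hpf, sealed, reared at 26C and rinsed at 5 dpf. Blinded assessors scored uninflated swim bladder by stereomicroscopy at 6 dpf, relative to DMSO.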
# [16] = CCTE_Padilla_ZF_Score.Position: CCTE's 144 Hour Post-fertilization zebrafish Assay Score for Position, Padilla Lab (AID 2284409)
# How it was run: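 Wild-type zebrafish embryos (with chorions) exposed singly from 6–8 hpf in sealed wells of Hanks' solution at 26C, rinsed at 5 dpf. At 6 dpf, blinded assessors scored abnormal water-column position by brightfield stereomicroscopy, relative to DMSO.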
# [17] = CCTE_Padilla_ZF_Score.Living: CCTE's 144 Hour Post-fertilization zebrafish Assay Score for Viability, Padilla Lab (AID 2284410);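 also: larval death at 6 dpf judged by absent heartbeat or coagulation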
# How it was run: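 Wild-type zebrafish embryos were exposed singly from 6–8 hpf in sealed wells of Hanks' solution at 26C, then rinsed at 5 dpf. At 6 dpf, blinded assessors scored mortality (no heartbeat or coagulation) by stereomicroscopy, fitted against DMSO.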
# [18] = CCTE_Padilla_ZF_Score.Tail: CCTE's 144 Hour Post-fertilization zebrafish Assay Score for Tail Malformation, Padilla Lab (AID 2284414)
# How it was run: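 Wild-type zebrafish embryos, one per well in 200 uL 10% Hanks', dosed at 6-8 hpf, sealed, and kept at 26 C on a 14:10 h light cycle. Chemical was rinsed out at 5 dpf. Blinded brightfield scoring of tail defects followed at 6 dpf.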
# [19] = CCTE_Padilla_ZF_Score.Blood_pooling: CCTE's 144 Hour Post-fertilization zebrafish Assay Score for Blood Pooling, Padilla Lab (AID 2284415)
# How it was run: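 Wild-type outbred zebrafish embryos, one per well in 10% Hanks', exposed from 6–8 hpf in sealed plates at 26C on 14:10 h light:dark, rinsed at 5 dpf. Blinded stereomicroscope scoring of blood pooling at 6 dpf; gain-of-signal versus DMSO.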
# [20] = CCTE_Padilla_ZF_Score.Any: CCTE's 144 Hour Post-fertilization zebrafish Assay Score for Any Mortality or Malformation, Padilla Lab (AID 2284416)
# How it was run: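 Wild-type zebrafish embryos with chorions, one per well in 10% Hanks' from 6–8 hpf, dosed in sealed plates at 26 C, 14:10 h light:dark; rinsed at 5 dpf; blinded scoring at 6 dpf for death or malformation, versus DMSO.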
smiles,measurement,setting,value
C=C[Si]1(C)O[Si](C)(C=C)O[Si](C)(C=C)O[Si](C)(C=C)O1 (stereo not given),outcome,[1],inactive
C=Cc1ccncc1,AC50,[2],22.6 µM (active)
Cc1ccc(S(=O)(=O)Oc2ccc(N=Nc3ccc(-c4ccc(N=Nc5c(O)ccc6cc(S(=O)(=O)O)cc(S(=O)(=O)O)c56)c(C)c4)cc3C)cc2)cc1,AC50,[1],3.93 µM (active)
CN(C)CCOC(C)(c1ccccc1)c1ccccn1 (stereo not given),outcome,[3],inactive
same,outcome,[4],inactive
O=C(c1ccccc1)C(O)c1ccccc1 (stereo not given),AC50,[1],15.9 µM (active)
CCN(CC)C(=O)N(CC)CC,outcome,[2],inactive
CCCCCC(C=O)=Cc1ccccc1,outcome,[2],inactive
CS(=O)(=O)OCCCCOS(C)(=O)=O,AC50,[5],47.3 µM (active)
same,AC50,[6],77 µM (active)
same,outcome,[7],inactive
same,AC50,[8],44.5 µM (active)
same,AC50,[9],100 µM (active)
same,AC50,[10],14.4 µM (active)
same,AC50,[11],45.4 µM (active)
O=C(CC(=O)c1ccccc1)c1ccccc1,AC50,[1],8.66 µM (active)
Clc1ccc(C(c2ccccc2Cl)C(Cl)Cl)cc1 (stereo not given),AC50,[1],1.79 µM (active)
COc1ccc(CCN2CCC(Nc3nc4ccccc4n3Cc3ccc(F)cc3)CC2)cc1,AC50,[2],0.439 µM (active)
OCc1cccc(Oc2ccccc2)c1,AC50,[1],27.4 µM (active)
O=C(Nc1ccc2c(O)c(N=Nc3ccc(N=Nc4ccc(S(=O)(=O)O)cc4)cc3)c(S(=O)(=O)O)cc2c1)c1ccccc1,AC50,[1],16.6 µM (active)
Oc1ccc2cc(SSc3ccc4cc(O)ccc4c3)ccc2c1,AC50,[1],0.423 µM (active)
BrCc1cccc(Oc2ccccc2)c1,AC50,[1],23.3 µM (active)
C=C(C)C(=O)OCCOCCOCCOCCOC(=O)C(=C)C,outcome,[2],inactive
C[C@@H]1CCN(C(=O)[C@H](CCCN=C(N)N)NS(=O)(=O)c2cccc3c2NC[C@H](C)C3)[C@@H](C(=O)O)C1,outcome,[2],inactive
COCCc1ccc(OCC(O)CNC(C)C)cc1 (stereo not given),outcome,[3],inactive
same,outcome,[4],inactive
CCCCC(CC)COC(=O)c1ccc(O)cc1 (stereo not given),AC50,[1],5.72 µM (active)
c1ccc(Oc2ccccc2)cc1,outcome,[2],inactive
COCCOCCOCCO,outcome,[3],inactive
same,outcome,[4],inactive
CC(C)CCCCCCCCCCCCCCC(=O)O,AC50,[1],5.3 µM (active)
c1ccc(CCc2ccccc2)cc1,outcome,[2],inactive
COc1ccc(N=Nc2cc(C)c(N=Nc3ccc(S(=O)(=O)O)cc3)cc2OC)cc1,AC50,[1],35.5 µM (active)
O=[N+]([O-])c1ccc(O)cc1C(F)(F)F,AC50,[1],28.2 µM (active)
CCCCCCC(CO)CCCC (stereo not given),AC50,[1],24.2 µM (active)
O=CCc1ccccc1,AC50,[1],14.2 µM (active)
C=C(C)C(=O)OCCOCCOCCOC(=O)C(=C)C,outcome,[2],inactive
CC1(C)C2=CCCC(C)(C)[C@]23CC[C@H]1C3,outcome,[2],inactive
FC(F)(F)COCC(F)(F)F,outcome,[12],inactive
same,outcome,[13],inactive
same,outcome,[14],inactive
same,outcome,[15],inactive
same,outcome,[16],inactive
same,outcome,[17],inactive
same,outcome,[2],inactive
same,outcome,[18],inactive
same,outcome,[19],inactive
same,outcome,[20],inactive
CN(c1nccc(=O)[nH]1)C1CCN(c2nc3ccccc3n2Cc2ccc(F)cc2)CC1,outcome,[2],inactive
N[C@@H](Cc1cc(I)c(Oc2cc(I)c(O)c(I)c2)c(I)c1)C(=O)O,AC50,[1],0.0273 µM (active)
